# The whole screen tested about 310,000 compounds, of which about 14,000 (4.5%) showed an effect of 50% or more. The effect is printed as a negative number. What follows is part of a selection rich in strong results, with near analogues and random picks from the rest.
# Biological target: human ether-à-go-go-related gene (hERG) potassium channel (human, UniProt Q12809)
# Experiment: primary screen, population patch clamp on CHO cells stably expressing hERG; higher = less effect of the substance
# 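Further: peak tail current of the secondary pulse compared with the same well before compound.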
# human ether-à-go-go-related gene (hERG) potassium channel, sequence (Q12809 whole entry, looked up): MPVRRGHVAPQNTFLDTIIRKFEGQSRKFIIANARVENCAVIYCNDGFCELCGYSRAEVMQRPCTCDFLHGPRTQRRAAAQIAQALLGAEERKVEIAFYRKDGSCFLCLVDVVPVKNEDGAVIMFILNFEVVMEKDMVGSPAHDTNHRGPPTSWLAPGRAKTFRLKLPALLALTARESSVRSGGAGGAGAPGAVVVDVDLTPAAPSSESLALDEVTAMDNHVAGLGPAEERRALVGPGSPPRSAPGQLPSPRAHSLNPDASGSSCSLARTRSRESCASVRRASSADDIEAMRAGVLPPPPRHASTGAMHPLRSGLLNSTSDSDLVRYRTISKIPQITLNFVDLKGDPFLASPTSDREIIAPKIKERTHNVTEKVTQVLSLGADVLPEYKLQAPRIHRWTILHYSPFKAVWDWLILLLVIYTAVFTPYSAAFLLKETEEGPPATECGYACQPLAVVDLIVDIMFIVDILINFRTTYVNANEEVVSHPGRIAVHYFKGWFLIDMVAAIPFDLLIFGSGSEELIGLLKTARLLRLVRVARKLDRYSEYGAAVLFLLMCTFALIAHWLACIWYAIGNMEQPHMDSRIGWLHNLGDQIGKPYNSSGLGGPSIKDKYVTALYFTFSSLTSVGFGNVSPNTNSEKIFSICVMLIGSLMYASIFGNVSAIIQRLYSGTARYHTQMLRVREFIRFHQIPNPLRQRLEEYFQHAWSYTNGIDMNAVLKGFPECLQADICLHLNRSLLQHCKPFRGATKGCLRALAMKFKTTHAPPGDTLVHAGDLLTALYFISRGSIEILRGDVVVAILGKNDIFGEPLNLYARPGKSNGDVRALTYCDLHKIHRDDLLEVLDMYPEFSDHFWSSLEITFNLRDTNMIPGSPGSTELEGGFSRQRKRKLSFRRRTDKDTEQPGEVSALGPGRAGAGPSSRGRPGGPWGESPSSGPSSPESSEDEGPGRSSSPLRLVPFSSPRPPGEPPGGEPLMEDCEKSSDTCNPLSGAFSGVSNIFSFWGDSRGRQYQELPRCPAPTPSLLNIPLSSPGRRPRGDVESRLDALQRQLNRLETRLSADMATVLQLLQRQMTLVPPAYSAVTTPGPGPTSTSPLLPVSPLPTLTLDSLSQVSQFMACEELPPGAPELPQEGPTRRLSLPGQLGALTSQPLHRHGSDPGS
row,Structure (SMILES),"hERG current change (%, negative = inhibition) at 10uM"
1,Cc1ccc2c(c1)nnn2C1CCN(CC(=O)NCc2ccccc2F)CC1,-59.9%
2,CCCCn1c(SCc2c(C)noc2C)nc2cc(S(N)(=O)=O)ccc21,-43.1%
3,Cc1ccc2cc(CN(CCc3ccccc3)C(=S)NCCCN(C)C)c(=O)[nH]c2c1,-72%
4,CC(C)c1cc(-c2cc(-c3ccc(Cl)cc3)on2)nc(NC2CCCC2)n1,13.3%
5,COc1ccccc1OCC(=O)[O-].[Na+],4.6%
6,CC1(C)Cc2c(c(N3CCOCC3)nc3sc4c(NN)ncnc4c23)CS1,-5.43%
7,S=c1[nH]c2ccccc2n1CCOc1ccccc1,8.28%
8,COc1ccnc(CN(C)C(=O)C2CCC(=O)N(Cc3cccc(C(F)(F)F)c3)C2)c1 (centres unmarked),-18.6%
9,O=C(c1cccc(S(=O)(=O)N2CCc3ccccc32)c1)N1CCc2ccccc2C1,-13%
10,Cc1ccc(NC2c3ncccc3C(=O)N2C2CCCCC2)cc1 (centres unmarked),5.93%
11,COc1ccccc1Nc1nc(N)nc(CN2CCCCC2)n1,-54.9%
12,CCN1CCN(CC(O)COC(c2ccccc2)c2ccccc2)CC1 (centres unmarked),-17.1%
13,CCOC(=O)CN(C(=O)CSc1nnc(C)n1-c1ccccc1)c1ccccc1,6.79%
14,Cc1oc(-c2ccc(Cl)cc2)cc1C(=O)NC1CCN(Cc2ccccc2)CC1,1.09%
15,COc1ccc(OCC(=O)N/N=C(\C)c2ccc(-n3ccnc3)cc2)cc1,-42.6%
16,CC(C)(C)SCCNC(=O)CSCc1ccc([N+](=O)[O-])cc1,-63.1%
17,O=C1CS/C(=N\C(=O)N2c3ccccc3Sc3ccccc32)N1,5.96%
18,O=C(CSc1nnc(-c2ccc(S(=O)(=O)N3CCOCC3)cc2)o1)c1ccccc1F,1.84%
19,Cc1ccc(-c2nnc(Nc3ccccc3)c3ccccc23)cc1S(=O)(=O)NCC1CCCO1 (centres unmarked),-40.5%
20,CC(CCc1ccccc1)NC(=O)CN1CCN(Cc2ccccc2)C1=O (centres unmarked),-18.2%
21,O=[N+]([O-])c1ccc(S(=O)(=O)NCC(c2cccnc2)N2CCOCC2)cc1 (centres unmarked),-22%
22,CCCCn1c(N)c(N(CC(C)C)C(=O)c2cccc(S(=O)(=O)N3CC(C)OC(C)C3)c2)c(=O)[nH]c1=O (centres unmarked),21.6%
23,Cl.N=c1n(CCO)c2ccccc2n1CCOc1ccc(Cl)cc1Cl,-63.8%
24,O=C(NCc1ccccc1CN1CCCC1)c1cccc(S(=O)(=O)N2CCCC2)c1,-55.1%

row,Structure (SMILES),"hERG current change (%, negative = inhibition) at 10uM"
1,CCOC(=O)N1CCN(c2nnnn2-c2ccccc2)CC1,-0.913%
2,COC(=O)c1ccccc1NC(=S)N(Cc1ccc2c(c1)OCO2)Cc1cc2cc(OC)ccc2[nH]c1=O,8.29%
3,N#Cc1ccc(C2=CC(=O)C[C@H](c3ccc(F)cc3)C2)cc1,-72.1%
4,O=C(CN1C(=O)c2ccccc2S1(=O)=O)c1ccc(OC(F)F)cc1,-23%
5,O=C(NCc1ccco1)c1cccc(Nc2nc3ccc(Br)cc3[nH]2)c1,-11.2%
6,Cc1nn(C(C)C)c(C)c1CN1CCN(Cc2ccsc2)C(CCO)C1 (centres unmarked),0.518%
7,O=C(CCC(=O)N1CCOCC1)NCc1cccc(C(F)(F)F)c1,-0.171%
8,O=C(c1ccc(C(F)(F)F)cc1)C1CCCN(C2CCSCC2)C1 (centres unmarked),-71.2%
9,O=C(c1ccc(F)cc1)N1CCCC(C(=O)N2CCCCC2)C1 (centres unmarked),16.5%
10,COc1ccc(C(=O)OCCN2C(=O)c3ccccc3C2=O)cc1,-5.4%
11,CC(C)n1c(C(F)(F)F)nc2cc(C(=O)N3CCOCC3)ccc21,16.3%
12,COC(=O)c1ccccc1NC(=O)c1nc2nc(C)cc(C(F)F)n2n1,-5.65%
13,COc1ccc(OC)c(NC(=O)COC(=O)C2CCN(C(=O)c3ccc(Cl)cc3)CC2)c1,-71.1%
14,Cc1cccc(-c2nsc(SCC(=O)NCc3ccco3)n2)c1,15%
15,Cc1ccc(CNC(=O)C(c2ccccc2)c2ccccc2)cc1,-64%
16,C=CCc1cc(Cl)ccc1OCCOCCNC(C)(C)C.O=C(O)C(=O)O,-49.5%
17,O=C(CN1CCN(Cc2ccccc2Cl)CC1)N/N=C/C=C/c1ccco1,-68.5%
18,CCCCN1C(=O)C(=O)N(CC(=O)N2CCN(c3ccccc3)CC2)C1=O,3.67%
19,CC(C)CC(COCc1cccc(C(F)(F)F)c1)N1CCN(C(=O)c2cccc(C(F)(F)F)c2)CCC1=O (centres unmarked),-12%
20,CC(C)N(Cc1cnn(C)c1)Cc1nc(-c2ccc(Cl)cc2)no1,3.63%
21,CC(OC(=O)c1nn(C)c(=O)c2ccccc12)C(=O)Nc1ccc(S(N)(=O)=O)cc1 (centres unmarked),11.6%
22,O=C(NCc1ccncc1)C(=O)NCC1OCCCN1S(=O)(=O)c1cc(F)ccc1F (centres unmarked),4.86%
23,N#C/C(=C\c1ccc(-c2ccc(C(=O)O)cc2)o1)C(=O)Nc1ccc(F)cc1,25.6%
24,COCCn1c(=O)c2c(nc3n2CC(C)CN3Cc2ccccc2)n(C)c1=O (centres unmarked),-47.6%

row,Structure (SMILES),"hERG current change (%, negative = inhibition) at 10uM"
1,COc1cc(/C=N/NC(=O)C(=O)NCc2cccnc2)cc(OC)c1OC,5.17%
2,O=C(CN(CC1CCCO1)C(=O)CNS(=O)(=O)c1ccc(Cl)cc1)NCCc1ccccc1 (centres unmarked),-20.8%
3,COc1ccc(NC(=O)C2CCCN2C(=O)NC2CCCCC2)cc1 (centres unmarked),-2.82%
4,CN(c1ccc(C(=O)Nc2cccnc2)cc1)S(=O)(=O)c1ccccc1,-14.9%
5,CN1CCN(CCC(=O)N/N=C/c2cc([N+](=O)[O-])ccc2OC(F)F)CC1,1.78%
6,CC1CCN(S(=O)(=O)c2ccc3c(c2)c(=O)c(C(=O)N2CCOCC2)cn3C)CC1,13.5%
7,COc1ccc(CCNC(=O)c2cc3c(=O)n4ccccc4nc3n(CCCN3CCOCC3)c2=N)cc1,-79%
8,Cc1ccc(NC(=O)C(c2ccccc2)N2CCN(CC(=O)NC3CC3)CC2)cc1Cl (centres unmarked),-46.7%
9,O=C(N/N=C/c1coc2ccc(Cl)cc2c1=O)c1ccncc1,6.28%
10,CCOC(=O)c1c(NC(=O)COC(=O)c2ccccn2)sc(C(=O)N(C)C)c1C,4.44%
11,Cc1ccc(N2CC(C(=O)OCc3ccc([N+](=O)[O-])cc3)CC2=O)cc1 (centres unmarked),-58.5%
12,COC(=O)c1c(NC(=O)c2nc3nc(C)cc(C(F)F)n3n2)sc2c1CCC2,5.97%
13,CCN(CC)S(=O)(=O)c1ccc(NC(=O)c2cc(C(=O)OC)cc([N+](=O)[O-])c2)cc1,10.3%
14,CC(C)=Cc1oc2ccc([N+](=O)[O-])cc2c1N1CC(C)OC(C)C1 (centres unmarked),18.7%
15,COc1ccc(O)c(C=Nc2cc(NC(C)=O)c(Cl)cc2Cl)c1,2.95%
16,Cc1nn2c3ccccc3n(CC(=O)c3cccs3)c2nc1=O,1.78%
17,CN(CCCNC(=O)CSc1cc(=O)n(C)c2ccc(Cl)cc12)Cc1ccccc1,-61.2%
18,CCCCN(C(=O)CCC(=O)Nc1cc(C)on1)C(C(=O)NC(C)(C)CC)c1cccc(OC)c1OC (centres unmarked),1.4%
19,O=C(N/N=C1\CCCc2ccccc21)c1ccc([N+](=O)[O-])cc1Cl,-3.01%
20,Cc1ccnc(NC(=O)c2ccc(Cl)c(NC(=O)C(C)Oc3ccccc3)c2)c1 (centres unmarked),1.41%
21,CCCC(=O)Nc1ccc(-c2cn3cccnc3n2)cc1,3.08%
22,Cc1ccc(CSC2=Nc3ccccc3C3=NC(CC(=O)NCc4ccco4)C(=O)N23)cc1 (centres unmarked),-51.8%
23,CCN1C(=NCCOC)N[C@@H](c2cccs2)C(C(=O)OC)=C1C,-5.96%
24,Cc1ccc(NC(=O)CCN2CCN(C/C=C/c3ccccc3)CC2)cc1.Cl,-90.9%

row,Structure (SMILES),"hERG current change (%, negative = inhibition) at 10uM"
1,O=S(=O)(c1ccccc1)N(CC(O)COc1ccccc1)c1ccccc1 (centres unmarked),-26.6%
2,Cc1ccc(S(=O)(=O)N(C)C)cc1NC(=O)c1ccc(-n2cncn2)c([N+](=O)[O-])c1,-38.8%
3,Cc1nn(C)c(Cl)c1CN1CCCC(CCC(=O)NCc2ccccc2F)C1 (centres unmarked),-27%
4,CCN1CCN(C(=O)C2CCN(c3nnc(-n4c(C)ccc4C)s3)CC2)CC1,-13%
5,COc1ccc(CNC(=O)[C@H](C)NC(=O)C2CCN(C(=O)[C@@H](N)CCSC)CC2)cc1,5.47%
6,COc1cc(NC(=O)C/C(C)=N/NC(=O)c2cccc(O)c2)c(OC)cc1Cl,-8.16%
7,COc1ccccc1NC(=O)Nc1ccccc1C#N,15.6%
8,Cc1ccccc1OCCn1cnc2cc([N+](=O)[O-])ccc2c1=O,-7.38%
9,Cc1sc2nc(CN3CCCC3)nc(N3CCN(S(=O)(=O)c4cccs4)CC3)c2c1C,-70.7%
10,Cn1c(SCC(=O)c2cccs2)nnc1-c1ccco1,11.8%
11,CCC12CCCN3CCc4c(n(c5ccccc45)C(O)(C(=O)OC)C1)C32 (centres unmarked),-28.9%
12,CCOc1ccccc1NC(=O)COC(=O)CSc1ccc(Cl)cc1,21.2%
13,COc1ccc(C(=O)NC2CC2)cc1OC1CCN(Cc2ccccc2)CC1,-81.6%
14,COc1ccc(OC)c(N(CC(=O)N2CCCCC2)S(=O)(=O)c2ccc(OC)c(OC)c2)c1,10.6%
15,CCOC(=O)C1CCN(Cc2cn[nH]c2-c2ccc(C)cc2)CC1,-51.8%
16,Cc1ccc(C(C(=O)NC(C)(C)C)N(CCCN2CCOCC2)C(=O)c2ccc(-c3ccccc3)[nH]2)o1 (centres unmarked),-76.5%
17,COC(=O)c1ccc(C)c(NC(=O)CN2C(=O)c3ccccc3S2(=O)=O)c1,6.46%
18,O=C(/C=C/c1ccccc1)N1CCN(c2ccccn2)CC1,-42.8%
19,CN1CCN(c2nc3c(c(=O)[nH]c(=O)n3C)n2Cc2cccc(Br)c2)CC1,-53.5%
20,Cc1nc(Cc2nnc(SCC(=O)Nc3c(C)cccc3C)o2)cs1,15.1%
21,O=C(Cc1cccs1)NCCN1CCOCC1,3.99%
22,CCCCNCc1ccc(OCc2ccc(Cl)nc2)c(OC)c1.Cl,-32.7%
23,CCN(CC)c1ccc(S(=O)(=O)N2CCCCC2)cc1NC(=O)C1CCC1,-15.3%
